Active and inactive are the calls of the source. Unless noted, how the calls were made is not given here.
Experiments:
[1] = A549 cell viability effects, profiling panel, calcein-AM fluorescence, 48 h, basal (AID 1162); conditions: higher = more signal; further: test concentration not given here
[2] = adipocyte viability effects, profiling panel, cell-based, 3T3-L1 adipocytes, calcein-AM fluorescence, 48 h, basal (AID 1163); conditions: 3T3-L1 adipocytes viability, higher = more signal; further: test concentration not given here
[3] = HepG2 cell viability effects, profiling panel, calcein-AM fluorescence, 48 h, basal (AID 1164); conditions: higher = more signal; further: test concentration not given here
[4] = MM1S cell viability effects, profiling panel, calcein-AM fluorescence, 48 h, basal (AID 1165); conditions: higher = more signal;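 further: viability of MM1S multiple myeloma cells under basal unstimulated conditions; test concentration not given here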
[5] = basal RPMI8226 viability, no added stimulus, profiling panel, cell-based, calcein-AM fluorescence, 48 h, PK04 Diversity Set (AID 1166); conditions: RPMI8226 myeloma viability, higher = more signal;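 further: cells grown under basal conditions without added stimulus; test concentration not given here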
[6] = basal HepG2 mitochondrial membrane potential changes, profiling panel, cell-based, JC-1 fluorescence, 24 h, 100 nL compound (AID 1167); conditions: higher = more signal; further: test concentration not given here
[7] = basal 3T3-L1 adipocyte mitochondrial potential changes, profiling panel, cell-based, JC-1 fluorescence, 3T3-L1 adipocytes, 24 h, 100 nL compound (AID 1168); conditions: JC-1 mitochondrial fluorescence, higher = more signal, called active from +8 up or from −8 down; further: test concentration not given here
[8] = basal RPMI8226 mitochondrial membrane potential changes, profiling panel, cell-based, JC-1 fluorescence, 24 h, 100 nL compound (AID 1169); conditions: RPMI8226 myeloma, JC-1 mitochondrial potential fluorescence, higher = more signal; further: test concentration not given here
[9] = basal MM1S mitochondrial membrane potential changes, profiling panel, cell-based, JC-1 fluorescence, 24 h, 100 nL compound (AID 1170); conditions: higher = more signal; further: test concentration not given here
[10] = A549 lung cancer cell viability effects, profiling panel, resazurin fluorescence, 24 h, PK04 Diversity Set (AID 1171); conditions: higher = more signal, called active from +8 up or from −8 down; further: test concentration not given here
[11] = HepG2 liver cancer cell viability effects, profiling panel, resazurin fluorescence, 24 h, PK04 Diversity Set (AID 1172); conditions: higher = more signal; further: test concentration not given here
[12] = basal S. cerevisiae growth modulation, no modifier, primary screen, OD600, strain BY4716, 24 h, basal condition (AID 1173); conditions: OD600, 24 h, higher = more signal, called active from +8 up or from −8 down
[13] = MM1S myeloma cell viability, profiling panel, resazurin fluorescence, basal, 24 h, PK04 Diversity Set (AID 1174); conditions: higher = more signal, called active from +8 up or from −8 down;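 further: MM1S multiple myeloma cell line; test concentration not given here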
[14] = molecular target: Dihydroorotate dehydrogenase (quinone), mitochondrial (Plasmodium falciparum (isolate 3D7)) (UniProt Q08210); assay: PfDHODH enzyme inhibitors, primary screen, biochemical, C-terminal His tag, absorbance 600 nm (AID 1175); conditions: DCIP absorbance 600 nm, higher = more signal, called active from +8 up or from −8 down;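 further: recombinant parasite enzyme with a five histidine tag at its C terminus; test concentration not given here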
[15] = P. aeruginosa biofilm formation inhibitors, primary screen, strain PAO1, LB-PBS medium, absorbance 600 nm (AID 1176); further: test concentration not given here; conditions: P. aeruginosa PAO1 growth/biofilm, A600, 12 h; higher = more signal
[16] = S. cerevisiae RM11-1a growth modifiers, primary screen, strain RM11-1a, OD600, basal, 24 h (AID 1177); conditions: OD600, 24 h, higher = more signal, called active from +8 up or from −8 down;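 further: cultures grown under basal conditions with no added stressor; test concentration not given here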
[17] = E. coli acrAB mutant growth effects, primary screen, E. coli filamentation inducers, strain DRC39, OD650, 24 h (AID 1178); conditions: higher = more signal, called active from +8 up or from −8 down;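 further: growth measured as culture turbidity by optical density at 650 nm; test concentration not given here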
[18] = E. coli acrAB mutant growth effects, primary screen, E. coli filamentation inducers, strain DRC39, OD650, 48 h (AID 1179);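 further: screen aims at cell division blockers that make cells filament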; conditions: E. coli DRC39 delta-acrAB growth, higher = more signal, called active from +8 up or from −8 down
[19] = RPMI8226 myeloma cell viability, profiling panel, resazurin fluorescence, basal, 24 h, PK04 Diversity Set (AID 1180); conditions: higher = more signal;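 further: RPMI8826 multiple myeloma cell line at 5000 cells per well; test concentration not given here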
[20] = molecular target: E3 ubiquitin-protein ligase XIAP (Homo sapiens) (UniProt P98170); assay: XIAP binders, primary screen, biophysical, small-molecule microarray, fluorescence 635 nm (AID 1181); conditions: small-molecule microarray binding, higher = more signal;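 further: score merges 667 nm emission and signal to noise over triplicate slides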
Chain of E3 ubiquitin-protein ligase XIAP (Homo sapiens) (P98170 whole entry, looked up): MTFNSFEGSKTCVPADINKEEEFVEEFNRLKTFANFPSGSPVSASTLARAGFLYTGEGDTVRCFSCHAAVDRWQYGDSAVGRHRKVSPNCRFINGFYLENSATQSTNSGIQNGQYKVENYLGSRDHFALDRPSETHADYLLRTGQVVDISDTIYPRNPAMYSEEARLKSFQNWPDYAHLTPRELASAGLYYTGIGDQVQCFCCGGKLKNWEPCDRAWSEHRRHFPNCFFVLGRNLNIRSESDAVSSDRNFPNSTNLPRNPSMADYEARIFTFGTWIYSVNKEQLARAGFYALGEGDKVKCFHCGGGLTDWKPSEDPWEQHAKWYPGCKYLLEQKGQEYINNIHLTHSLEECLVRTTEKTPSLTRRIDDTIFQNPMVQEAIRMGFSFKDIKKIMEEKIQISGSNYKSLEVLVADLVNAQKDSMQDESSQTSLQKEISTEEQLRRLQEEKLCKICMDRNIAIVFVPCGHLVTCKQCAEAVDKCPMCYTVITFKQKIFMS

Chain of Dihydroorotate dehydrogenase (quinone), mitochondrial (Plasmodium falciparum (isolate 3D7)) (Q08210 whole entry, looked up): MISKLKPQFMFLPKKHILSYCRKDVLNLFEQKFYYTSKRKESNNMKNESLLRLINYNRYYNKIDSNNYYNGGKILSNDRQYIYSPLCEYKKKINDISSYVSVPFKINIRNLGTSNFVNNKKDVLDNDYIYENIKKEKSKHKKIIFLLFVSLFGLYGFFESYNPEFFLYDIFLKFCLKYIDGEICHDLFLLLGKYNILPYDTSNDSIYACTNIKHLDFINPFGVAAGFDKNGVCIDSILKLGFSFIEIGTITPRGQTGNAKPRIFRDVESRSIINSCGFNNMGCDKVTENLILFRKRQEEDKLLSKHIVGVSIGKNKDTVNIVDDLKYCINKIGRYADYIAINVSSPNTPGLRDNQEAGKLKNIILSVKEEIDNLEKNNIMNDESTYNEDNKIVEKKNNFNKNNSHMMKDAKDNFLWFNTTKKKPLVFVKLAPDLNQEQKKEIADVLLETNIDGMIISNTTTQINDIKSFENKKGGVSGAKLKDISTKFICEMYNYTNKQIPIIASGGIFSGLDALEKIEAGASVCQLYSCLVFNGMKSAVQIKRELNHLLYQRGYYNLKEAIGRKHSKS

`O=C1O[C@H](c2ccccc2)[C@H](c2ccccc2)N2[C@H]1[C@@H](C(=O)N1CCCCCCC1)[C@]1(C(=O)Nc3ccc(C#CCCO)cc31)[C@H]2c1ccc(OCCO)cc1` gave a z-score [1] of -0.84, a z-score [2] of 0.162 and a z-score [3] of 0.409. For the same compound, the z-score [4] was -0.276, the z-score [5] was -0.105 and the z-score [6] was -0.0749. The z-score [7] was -0.962 (inactive), the z-score [8] was -0.737 and the z-score [9] was -0.919. For the same compound, the z-score [10] was 1.93 (inactive), the z-score [11] was 1.08 and the z-score [12] was 0.905 (inactive). The z-score [13] was 0.332 (inactive), the composite z-score [14] was 0.521 (inactive) and the z-score [15] was 0.0568 (inactive). For the same compound, the z-score [16] was -0.0365 (inactive), the z-score [17] was 0.136 (inactive) and the z-score [18] was -0.656 (inactive). The z-score [19] was 0.543 and the composite z-score [20] was 2.52.

With `COC(=O)C(CC#Cc1ccc2c(c1)[C@]1(C(=O)N2)[C@H](C(=O)N2CCc3cc(OC)c(OC)cc3C2)[C@H]2C(=O)O[C@H](c3ccccc3)[C@H](c3ccccc3)N2[C@@H]1c1ccc(OCCO)cc1)C(=O)OC` the z-score [1] was 0.968, the z-score [2] was -0.204 and the z-score [3] was 1.63. It also gave a z-score [4] of 0.783, a z-score [5] of 0.678 and a z-score [6] of -2.03. For the same compound, the z-score [7] was 0.375 (inactive), the z-score [8] was -0.678 and the z-score [9] was -1.49. The z-score [10] was 0.21 (inactive), the z-score [11] was -0.0956 and the z-score [12] was 2.36 (inactive). For the same compound, the z-score [13] was -0.229 (inactive), the composite z-score [14] was -6.24 (inactive) and the z-score [15] was 3.55 (inactive). For the same compound, the z-score [16] was 4.29 (inactive), the z-score [17] was -0.538 (inactive) and the z-score [18] was 0.704 (inactive). The z-score [19] was -0.0688 and the composite z-score [20] was 0.23.

For `CN(C)C(=O)[C@@]1(CCC(=O)OC(C)(C)C)COC(c2ccc(OCCCO)cc2)=N1`, the z-score [1] was 0.236, the z-score [2] was -0.417 and the z-score [3] was 0.306. For the same compound, the z-score [4] was 0.0475, the z-score [5] was 0.0972 and the z-score [6] was -0.868. For the same compound, the z-score [7] was 0.0942 (inactive), the z-score [8] was 0.0733 and the z-score [9] was -1.14. The z-score [10] was 0.594 (inactive), the z-score [11] was 0.791 and the z-score [12] was -0.874 (inactive). The z-score [13] was 0.265 (inactive), the composite z-score [14] was -0.883 (inactive) and the z-score [15] was -0.512 (inactive). The z-score [16] was -0.0602 (inactive), the z-score [17] was 0.115 (inactive) and the z-score [18] was 0.465 (inactive). The z-score [19] was -0.195 and the composite z-score [20] was -0.0559.

Compound `NC(=O)[C@H]1[C@@H]2C(=O)O[C@@H](c3ccccc3)[C@@H](c3ccccc3)N2[C@@H](c2ccc(O)cc2)[C@]12C(=O)Nc1ccc(C#CC3(O)CCCCCC3)cc12` has a z-score [1] of 0.205, a z-score [2] of 1.54 and a z-score [3] of 0.961. For the same compound, the z-score [4] was -1.13, the z-score [5] was -4.08 and the z-score [6] was -1.39. The z-score [7] was -0.575 (inactive), the z-score [8] was -0.808 and the z-score [9] was -0.184. For the same compound, the z-score [10] was 0.995 (inactive), the z-score [11] was -0.518 and the z-score [12] was -0.475 (inactive). For the same compound, the z-score [13] was 0.522 (inactive), the composite z-score [14] was -0.885 (inactive) and the z-score [15] was 0.738 (inactive). The z-score [16] was -0.323 (inactive), the z-score [17] was 0.249 (inactive) and the z-score [18] was -0.815 (inactive). For the same compound, the z-score [19] was 0.159 and the composite z-score [20] was -0.102.

`CC(C)c1ccc(NN2C(C(O)c3cccs3)C=CC3C(=O)N(c4ccccc4)C(=O)C32)cc1` (stereo not given) showed a z-score [1] of -0.869, a z-score [2] of -0.986 and a z-score [3] of -0.245. It also gave a z-score [4] of -0.639, a z-score [5] of -0.476 and a z-score [6] of -2.91. For the same compound, the z-score [7] was -1.73 (inactive), the z-score [8] was 0.183 and the z-score [9] was 0.491. For the same compound, the z-score [10] was -0.28 (inactive), the z-score [11] was -1.75 and the z-score [12] was -2.27 (inactive). The z-score [13] was -1.73 (inactive), the composite z-score [14] was 0.355 (inactive) and the z-score [15] was 0.835 (inactive). The z-score [16] was 0.883 (inactive), the z-score [17] was -0.649 (inactive) and the z-score [18] was -0.73 (inactive). For the same compound, the z-score [19] was -1.14 and the composite z-score [20] was 0.44.

Compound `NCCCCCCNC(=O)[C@H]1C[C@H]2C(=O)N3CCC[C@H]3C(=O)N2[C@H]1c1ccc(O)cc1` has a z-score [1] of -0.194, a z-score [2] of 1.14 and a z-score [3] of -1.01. The z-score [4] was -0.346, the z-score [5] was -0.707 and the z-score [6] was -0.806. For the same compound, the z-score [7] was -1.34 (inactive), the z-score [8] was 0.26 and the z-score [9] was 0.698. The z-score [10] was -0.608 (inactive), the z-score [11] was -0.541 and the z-score [12] was -0.438 (inactive). For the same compound, the z-score [13] was -0.431 (inactive), the composite z-score [14] was -0.245 (inactive) and the z-score [15] was -0.0059 (inactive). For the same compound, the z-score [16] was -1.09 (inactive), the z-score [17] was 0.0967 (inactive) and the z-score [18] was -0.676 (inactive). For the same compound, the z-score [19] was -0.508 and the composite z-score [20] was -0.223.

With `O=C1OCC=C[C@H]2OC34C=CCN(CCN5CCOCC5)C(=O)[C@H]3N(CCCCCO)C(=O)[C@@H]4[C@@H]12` (stereo not given in full) the z-score [1] was 0.348, the z-score [2] was 0.277 and the z-score [3] was -0.36. For the same compound, the z-score [4] was 0.148, the z-score [5] was 0.182 and the z-score [6] was -0.539. For the same compound, the z-score [7] was 0.379 (inactive), the z-score [8] was 0.205 and the z-score [9] was 0.802. The z-score [10] was -0.536 (inactive), the z-score [11] was -0.267 and the z-score [12] was -0.654 (inactive). For the same compound, the z-score [13] was -1.12 (inactive), the composite z-score [14] was 0.31 (inactive) and the z-score [15] was -0.525 (inactive). For the same compound, the z-score [16] was 0.105 (inactive), the z-score [17] was -1.18 (inactive) and the z-score [18] was -1.37 (inactive). For the same compound, the z-score [19] was -0.82 and the composite z-score [20] was 0.11.

In the case of `C=C(C)[C@@H]1CC=C(C(O)C2C=CC3C(=O)N(C4CCCCC4)C(=O)C3N2Nc2ccc(OC)cc2)CC1` (stereo not given in full), the z-score [1] is reported as -0.447, the z-score [2] is reported as -1.46 and the z-score [3] is reported as 0.319. It also gave a z-score [4] of 0.0801, a z-score [5] of -0.0663 and a z-score [6] of -0.227. The z-score [7] was -0.836 (inactive), the z-score [8] was -0.393 and the z-score [9] was -1.4. The z-score [10] was 0.784 (inactive), the z-score [11] was 0.14 and the z-score [12] was 0.702 (inactive). The z-score [13] was -0.0469 (inactive), the composite z-score [14] was -0.157 (inactive) and the z-score [15] was 0.987 (inactive). For the same compound, the z-score [16] was 0.0587 (inactive), the z-score [17] was -0.703 (inactive) and the z-score [18] was -0.0015 (inactive). It also gave a z-score [19] of 0.199 and a composite z-score [20] of 0.356.
